Several values for one entry are separate records, joined by “and”; a condition that tells them apart may be missing. Identical values can stand only once. A structure can be active in one record and inactive in another. Activity calls are given as the source filed them. The calls were made as follows: active = hit-call score of the fitted dose curve at least 0.9, where 1 is the maximum; inactive = score below 0.9.
How the values were obtained:
[1] = BSK_hDFCGF_Proliferation: Cell Proliferation Assessment in the BioMAP Diversity Plus: hDFCGF Assay (AID 2283059); settings: primary human foreskin fibroblasts;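 also: curves fitted for both rise and fall of signal versus DMSO baseline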
Procedure, shortened: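 Total protein read at 560 nm after 0.1% SRB staining of TCA-fixed human skin fibroblasts, […]. Activity is fitted in both directions relative to DMSO as baseline.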

[2] = read-out: Macrophage colony-stimulating factor (MCSF), CSF1 (gene 1435); assay: BSK_hDFCGF_MCSF: BioMAP Diversity Plus: hDFCGF Assay for Macrophage colony-stimulating factor (MCSF) Biomarker Activity (AID 2283060); settings: primary human foreskin fibroblasts; actives raise or lower the signal
Procedure, shortened: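 Primary human foreskin fibroblasts dosed with chemical; 24 h later, M-CSF quantified by ELISA; curves fitted in both directions vs DMSO negative control.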

[3] = BSK_hDFCGF_SRB: Viability Assessment in the BioMAP Diversity Plus: hDFCGF Assay (AID 2283061); settings: primary human foreskin fibroblasts;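 also: cells exposed to compound for 24 h before the read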
Procedure, shortened: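 Readout is SRB absorbance at 560 nm, reflecting total protein in parallel cultures of human foreskin fibroblasts harvested 24 h after chemical dosing. Activity was fitted bidirectionally relative to DMSO.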

[4] = read-out: TIMP metallopeptidase inhibitor 1 (TIMP1), TIMP1 (gene 7076); assay: BSK_hDFCGF_TIMP1: BioMAP Diversity Plus: hDFCGF Assay for TIMP metallopeptidase inhibitor 1 (TIMP1) Biomarker Activity (AID 2283062); settings: primary human foreskin fibroblasts; actives raise or lower the signal
Procedure, shortened: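 Human skin fibroblasts (primary), hDFCGF system; compound exposure 24 h; TIMP-1 by ELISA; bidirectional fit vs DMSO negative control; overt cytotoxicity by SRB in parallel wells.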

[5] = read-out: Monokine induced gamma interferon (MIG), CXCL9 (gene 4283); assay: BSK_hDFCGF_MIG: BioMAP Diversity Plus: hDFCGF Assay for Monokine induced gamma interferon (MIG) Biomarker Activity (AID 2283063); settings: primary human foreskin fibroblasts; actives raise or lower the signal
Procedure, shortened: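 Chemicals were added to primary human foreskin fibroblast cultures, which were sampled 24 h later. MIG levels were then quantified by ELISA and responses fitted in both directions relative to DMSO.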

[6] = read-out: Matrix Metallopeptidase 1 (MMP1), MMP1 (gene 4312); assay: BSK_hDFCGF_MMP1: BioMAP Diversity Plus: hDFCGF Assay for Matrix Metallopeptidase 1 (MMP1) Biomarker Activity (AID 2283064); settings: primary human foreskin fibroblasts; actives raise or lower the signal
Procedure, shortened: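 hDFCGF primary fibroblasts (human foreskin); chemical added; 24 h; MMP1 by ELISA; bidirectional fit vs DMSO.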

[7] = read-out: Vascular cell adhesion molecule 1 (VCAM1), VCAM1 (gene 7412); assay: BSK_hDFCGF_VCAM1: BioMAP Diversity Plus: hDFCGF Assay for Vascular cell adhesion molecule 1 (VCAM1) Biomarker Activity (AID 2283065); settings: primary human foreskin fibroblasts; actives raise or lower the signal;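 as to AC50: VCAM-1 protein level quantified by ELISA after 24 h chemical exposure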
Procedure, shortened: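 Human foreskin fibroblast primary cells, chemical exposure 24 h; VCAM-1 by ELISA; bidirectional fit, DMSO = negative control/baseline.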

[8] = read-out: Intercellular Adhesion Molecule 1 (ICAM1), ICAM1 (gene 3383); assay: BSK_KF3CT_ICAM1: BioMAP Diversity Plus: KF3CT Assay for Intercellular Adhesion Molecule 1 (ICAM1) Biomarker Activity (AID 2283067); settings: primary human keratinocytes with fibroblasts; actives raise or lower the signal
Procedure, shortened: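 ICAM-1 levels are measured by ELISA 24 h after dosing a primary human co-culture of keratinocytes and foreskin fibroblasts. Activity in either direction is fitted relative to DMSO vehicle.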

[9] = BSK_KF3CT_SRB: Viability Assessment in the BioMAP Diversity Plus: KF3CT Assay (AID 2283069); settings: primary human keratinocytes with fibroblasts;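 also: total protein by sulforhodamine B staining as a cytotoxicity measure; read 24 h after compound addition; fitted for both signal gain and loss against DMSO baseline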
Procedure, shortened: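 Keratinocytes co-cultured with foreskin fibroblasts (human primary); chemical added, 24 h; fix 10% TCA, stain 0.1% SRB, A560. Bidirectional fit vs DMSO.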

[10] = read-out: Interleukin-1 alpha (IL1a), IL1A (gene 3552); assay: BSK_KF3CT_IL1a: BioMAP Diversity Plus: KF3CT Assay for Interleukin-1 alpha (IL1a) Biomarker Activity (AID 2283070); settings: primary human keratinocytes with fibroblasts; actives raise or lower the signal
Procedure, shortened: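 Chemicals were dosed onto co-cultured human keratinocytes and foreskin fibroblasts, IL-1a was quantified by ELISA at 24 h, and activity was fitted in both directions relative to DMSO controls.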

[11] = read-out: TIMP metallopeptidase inhibitor 2 (TIMP2), TIMP2 (gene 7077); assay: BSK_KF3CT_TIMP2: BioMAP Diversity Plus: KF3CT Assay for TIMP metallopeptidase inhibitor 2 (TIMP2) Biomarker Activity (AID 2283071); settings: primary human keratinocytes with fibroblasts; actives raise or lower the signal
Procedure, shortened: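 Cells: human keratinocytes co-cultured with foreskin fibroblasts. Treat with chemical, 24 h. Measure TIMP-2 by ELISA; fit curves bidirectionally vs DMSO baseline.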

[12] = read-out: C-C motif chemokine 2 (Homo sapiens) (UniProt P13500); assay: BSK_KF3CT_MCP1: BioMAP Diversity Plus: KF3CT Assay for Monocyte Chemoattractant Protein 1 (MCP1/CCL2) Biomarker Activity (AID 2283073); settings: primary human keratinocytes with fibroblasts; actives raise or lower the signal
Procedure, shortened: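 ELISA readout of MCP-1 after 24 h chemical dosing of a human skin primary co-culture of keratinocytes and foreskin fibroblasts. Activity was fitted in both directions against DMSO.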

[13] = read-out: Matrix Metallopeptidase 9 (MMP9), MMP9 (gene 4318); assay: BSK_KF3CT_MMP9: BioMAP Diversity Plus: KF3CT Assay for Matrix Metallopeptidase 9 (MMP9) Biomarker Activity (AID 2283074); settings: primary human keratinocytes with fibroblasts; actives raise or lower the signal;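 as to AC50: MMP9 protein level quantified by ELISA in the co-culture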
Procedure, shortened: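 Human keratinocyte/foreskin fibroblast co-culture; compound added; 24 h; MMP-9 by ELISA; bidirectional fit vs DMSO baseline.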

[14] = read-out: urokinase plasminogen activator (uPA), PLAU (gene 5328); assay: BSK_KF3CT_uPA: BioMAP Diversity Plus: KF3CT Assay for urokinase plasminogen activator (uPA) Biomarker Activity (AID 2283075); settings: primary human keratinocytes with fibroblasts; actives raise or lower the signal
Procedure, shortened: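 ELISA readout of uPA, analyzed for signal gain or loss relative to DMSO, from a human primary keratinocyte–foreskin fibroblast co-culture measured 24 h after chemical treatment.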

CD40, CD40 (gene 958) = assay: BSK_LPS_CD40: BioMAP Diversity Plus: LPS Assay for CD40 Biomarker Activity (AID 2283076); settings: primary human HUVEC with PBMC; actives raise or lower the signal
Procedure, shortened: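 Cells were dosed, incubated 24 h, then assayed for CD40 by ELISA. Gain or loss of signal was analysed relative to DMSO controls. The culture paired human umbilical vein endothelium with peripheral blood mononuclear cells.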

[15] = read-out: E-selectin (Homo sapiens) (UniProt P16581); assay: BSK_LPS_Eselectin: BioMAP Diversity Plus: LPS Assay for Eselectin Biomarker Activity (AID 2283077); settings: primary human HUVEC with PBMC; actives raise or lower the signal
Procedure, shortened: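 Primary human vascular co-culture (endothelium plus PBMC) was dosed with chemical, then E-selectin quantified by ELISA at 24 h. Endpoint values derive from bidirectional curve fitting relative to DMSO.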

[16] = read-out: Interleukin-8 (IL8), CXCL8 (gene 3576); assay: BSK_LPS_IL8: BioMAP Diversity Plus: LPS Assay for Interleukin-8 (IL8) Biomarker Activity (AID 2283078); settings: primary human HUVEC with PBMC; actives raise or lower the signal
Procedure, shortened: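 Readout is IL-8 by ELISA, taken 24 h after compounds were added to LPS-stimulated endothelial/PBMC co-cultures. Both increases and decreases relative to DMSO control were scored through bidirectional fitting.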

[17] = read-out: Plasminogen activator inhibitor-1 (PAI1), SERPINE1 (gene 5054); assay: BSK_hDFCGF_PAI1: BioMAP Diversity Plus: hDFCGF Assay for Plasminogen activator inhibitor-1 (PAI1) Biomarker Activity (AID 2283066); settings: primary human foreskin fibroblasts; actives raise or lower the signal
Procedure, shortened: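 Primary dermal fibroblasts (human foreskin), hDFCGF system; compound 24 h; PAI-1 by ELISA; bidirectional fit vs DMSO control.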

[18] = read-out: Transforming growth factor beta 1 (TGFb1), TGFB1 (gene 7040); assay: BSK_KF3CT_TGFb1: BioMAP Diversity Plus: KF3CT Assay for Transforming growth factor beta 1 (TGFb1) Biomarker Activity (AID 2283072); settings: primary human keratinocytes with fibroblasts; actives raise or lower the signal
Procedure, shortened: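 Primary human skin cells (keratinocytes, foreskin fibroblasts) were co-cultured, exposed to test chemical and sampled at 24 h. TGF-b1 levels were measured by ELISA and fitted bidirectionally relative to DMSO.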

[19] = read-out: Interferon-gamma inducible Protein 10 (IP10), CXCL10 (gene 3627); assay: BSK_KF3CT_IP10: BioMAP Diversity Plus: KF3CT Assay for Interferon-gamma inducible Protein 10 (IP10) Biomarker Activity (AID 2283068); settings: primary human keratinocytes with fibroblasts; actives raise or lower the signal
Procedure, shortened: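 Human keratinocyte plus foreskin fibroblast primary co-culture exposed to test chemical for 24 h; IP-10 measured by ELISA. Concentration-response fitted bidirectionally against DMSO control as baseline.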

Measured: AC50

Sequence of E-selectin (Homo sapiens) (P16581 whole entry, looked up): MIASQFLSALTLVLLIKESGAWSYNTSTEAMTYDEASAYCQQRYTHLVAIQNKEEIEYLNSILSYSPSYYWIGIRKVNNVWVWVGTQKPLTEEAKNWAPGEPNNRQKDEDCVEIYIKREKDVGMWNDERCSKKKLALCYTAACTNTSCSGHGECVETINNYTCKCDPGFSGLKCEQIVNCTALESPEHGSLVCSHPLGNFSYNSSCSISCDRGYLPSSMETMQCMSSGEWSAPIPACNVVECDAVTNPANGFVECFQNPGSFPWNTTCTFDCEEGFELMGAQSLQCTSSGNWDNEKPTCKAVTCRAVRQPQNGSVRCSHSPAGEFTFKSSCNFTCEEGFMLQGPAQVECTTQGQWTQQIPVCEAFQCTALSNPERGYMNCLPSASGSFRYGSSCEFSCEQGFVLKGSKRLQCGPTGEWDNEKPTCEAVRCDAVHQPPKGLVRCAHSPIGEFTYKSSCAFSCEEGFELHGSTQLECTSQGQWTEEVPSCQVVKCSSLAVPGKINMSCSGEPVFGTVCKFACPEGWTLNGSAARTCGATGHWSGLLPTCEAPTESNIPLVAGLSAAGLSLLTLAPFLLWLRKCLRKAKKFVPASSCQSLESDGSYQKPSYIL

OCC(F)(F)OC(F)(F)C(F)(F)OC(F)(F)C(F)(F)OC(F)(F)F
inactive: [2] | [3] | [4] | [6] | [7] | CD40, CD40 (gene 958) | [15]
active: [1] 11.6 µM and 15.8 µM | [5] 16 µM and 14.7 µM | [7] 19.3 µM | [8] 48.3 µM and 46.3 µM | [9] 48.3 µM and 48.1 µM | [10] 41.4 µM and 44.4 µM | [11] 51.7 µM and 45 µM | [12] 49.3 µM and 22.2 µM | [13] 54.1 µM and 51.6 µM | [14] 45.7 µM and 45.1 µM | CD40, CD40 (gene 958) 41 µM | [16] 47.4 µM and 51.8 µM

O=C(O)C(Cl)Cl
not listed: [19]
inactive: all other assays above

NC(=O)C(F)(F)C(F)(F)F
not listed: [8] | [13] | [18]
inactive: all other assays above

Cc1ccc(O)cc1C
not listed: [15] | [17] | [19]
inactive: all other assays above

CC(C)Nc1ccc(Nc2ccccc2)cc1
active: [1] 464 nM | [2] 6.38 µM | [3] 6.01 µM | [4] 6.56 µM | [5] 6.46 µM | [6] 11.4 µM | [7] 2.21 µM | [17] 7.9 µM | [19] 32.7 µM | [10] 24.4 µM | [11] 28.9 µM | [18] 17.3 µM | [12] 33.3 µM | [13] 20 µM | [14] 31.6 µM | CD40, CD40 (gene 958) 14 µM | [16] 20 µM

OCC(F)(F)OC(F)(F)C(F)(F)OC(F)(F)CO
not listed: [18] | [19]
inactive: all other assays above

Nc1ccc2ccccc2c1
not listed: [17]
inactive: all other assays above

OCC(F)(F)OC(F)(F)C(F)(F)OC(F)(F)C(F)(F)OC(F)(F)CO
active: [1] 4.15 µM and 36.9 µM | [2] 14 µM | [3] 5.95 µM | [5] 16.8 µM and 23.2 µM | [6] 10.5 µM and 8.39 µM | [7] 13.4 µM and 8.26 µM | CD40, CD40 (gene 958) 7.62 µM
inactive: [2] | [3] | [4] | [8] | [19] | [9] | [10] | [11] | [12] | [13] | [14] | CD40, CD40 (gene 958) | [16]

CCCCC(CC)COC(=O)c1c(Br)c(Br)c(Br)c(Br)c1C(=O)OCC(CC)CCCC (stereo unspecified)
not listed: [8] | [13] | [15] | [19]
inactive: all other assays above

CCN(CC)c1ccccc1
not listed: [8] | [13] | [15] | [19]
inactive: all other assays above

CCCCN(CCCC)SN(C)C(=O)Oc1cccc2c1OC(C)(C)C2
inactive: [8] | [19] | [9] | [10] | [11] | [18] | [12] | [14]
active: [1] 6340 nM | [2] 7.15 µM | [3] 9.64 µM | [4] 12.4 µM | [5] 13.2 µM | [6] 12.4 µM | [7] 5.54 µM | [13] 13.8 µM | CD40, CD40 (gene 958) 20 µM | [16] 30.9 µM
